This passage reports outcome and AC50 results from PubChem BioAssay (EPA / NIEHS).

Molecules are shown by their SMILES. “And” between values parts separate entries of the source, which are not always exact repeats. Identical values can stand only once. Results filed as inconclusive are left out. Some compounds were tested as several samples or in several runs, with calls that do not always agree. The source made the active and inactive calls. Rule for the calls, unless noted: active = hit-call score of the fitted dose curve at least 0.9, where 1 is the maximum; inconclusive = response in the unintended direction; inactive = score below 0.9.

Read-out in experiment [1]: UDP glucuronosyltransferase (UGT1A6), UGT1A6 (gene 54578)
Kind of experiment: LTEA_HepaRG_UGT1A6: Life Technologies and Expression Analysis (LTEA) Assay for UDP glucuronosyltransferase (UGT1A6) using HepaRG (AID 2283539; active = hit-call score of the fitted dose curve at least 0.9, where 1 is the maximum; inactive = score below 0.9). The following applies: mRNA level, 48 h; actives raise or lower the signal. The procedure, abridged:
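Measures mRNA change in HepaRG hepatic cells exposed 48 h to chemicals (eight-point, maximum 100 uM, 0.5% DMSO vehicle) in serum-free induction medium. Expression normalized to endogenous controls; DMSO served as negative control and baseline.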

Read-out in experiment [2]: X-box binding protein 1 (XBP1), XBP1 (gene 7494)
Briefly: LTEA_HepaRG_XBP1: Life Technologies and Expression Analysis (LTEA) Assay for X-box binding protein 1 (XBP1) using HepaRG (AID 2283540; active = hit-call score of the fitted dose curve at least 0.9, where 1 is the maximum; inactive = score below 0.9). The following applies: mRNA level, 48 h; actives raise or lower the signal. The procedure, abridged: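 Eight concentrations (half-log, highest 100 uM, 0.5% DMSO) tested in duplicate on HepaRG cells over 48 h in serum-free induction medium; qRT-PCR of XBP1 normalised to ACTB, GAPDH, POLR2A.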

Experiment [3] can be described thus: LTEA_HepaRG_LDH_cytotoxicity: Cytotoxicity Assessment in the Life Technologies and Expression Analysis (LTEA) Assay (AID 2283563). The procedure, abridged: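 Spent-medium LDH after 48 h chemical exposure of HepaRG cells in serum-free induction medium; eight concentrations, half-log dilutions from 100 uM, duplicate wells, fitted upward relative to 0.5% DMSO.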

A short description of experiment [4]: ATG_XTT_Cytotoxicity: Cytotoxicity Assessment in the Attagene TRANS-FACTORIAL HepG2 Assay (AID 2283584). The procedure, abridged: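 24 h chemical exposure of reporter-transfected HepG2; XTT signal loss vs DMSO indicates cytotoxicity.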
A short description of experiment [5]: TOX21_p53_BLA_p2_viability: Viability Assessment in the Tox21 HCT-116 p53 Agonism Beta-lactamase Assay, Phase 2 (AID 2283591).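 Note: compound exposure lasted 16 h at 37 °C; actives lower the ATP signal meaning cytotoxicity.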 The essentials: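 HCT116 p53-bla cells, 4000/well, dosed after 5 h plating (217-fold dilution of DMSO stocks) and incubated 16 h at 37C. Viability taken as cellular ATP by CellTiter-Glo luminescence after 30 min RT; signal loss marks cytotoxicity.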

The target of experiment [6] is Cellular tumor antigen p53 (Homo sapiens) (UniProt P04637). Kind of experiment: TOX21_p53_BLA_p2_ratio: Tox21 HCT-116 p53 Agonism Beta-lactamase Assay, Ratio, Phase 2 (AID 2283592). The essentials: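 Human colon HCT116 cells with an inducible p53 beta-lactamase reporter are exposed to test chemicals for 16 h at 37C. Reporter induction is read as the 460/530 nm emission ratio after CCF4-AM loading, normalized to DMSO.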

A short description of experiment [7]: TOX21_p53_BLA_p3_viability: Viability Assessment in the Tox21 HCT-116 p53 Agonism Beta-lactamase Assay, Phase 3 (AID 2283593).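 Note: cells exposed to compound for 16 h before reading.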 The procedure, abridged: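 HCT116 cells, 4000/well, dosed 5 h after plating by pin transfer (217-fold dilution from DMSO stock) and incubated 16 h at 37C, 5% CO2. Viability read as ATP luminescence with CellTiter-Glo after 30 min at room temperature.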

The target in experiment [8] is Cellular tumor antigen p53 (Homo sapiens) (UniProt P04637). Kind of experiment: TOX21_p53_BLA_p3_ratio: Tox21 HCT-116 p53 Agonism Beta-lactamase Assay, Ratio, Phase 3 (AID 2283596). The essentials: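 HCT116 p53-bla cells (4000/well) given compound in DMSO (217-fold dilution) after 5 h, incubated 16 h at 37C. CCF4-AM substrate 2 h at room temperature; 460/530 nm emission ratio, gain fitted against DMSO.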

Experiment [9] is described as follows: TOX21_p53_BLA_p4_viability: Viability Assessment in the Tox21 HCT-116 p53 Agonism Beta-lactamase Assay, Phase 4 (AID 2283597).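 Note: hits lower the luminescence signal meaning cytotoxicity.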 The procedure, abridged:
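Luminescent ATP readout (CellTiter-Glo, 30 min, room temperature) in the same wells as the p53 bla ratio. HCT116 cells were treated for 16 h at 37C with DMSO-dissolved compounds.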

Experiment [10] concerns the target Cellular tumor antigen p53 (Homo sapiens) (UniProt P04637). Briefly: TOX21_p53_BLA_p5_ratio: Tox21 HCT-116 p53 Agonism Beta-lactamase Assay, Ratio, Phase 5 (AID 2283599). The essentials:
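HCT-116 p53-bla cells (4000/well) plated 5 h, dosed with compound (217-fold DMSO dilution) for 16 h at 37 C; CCF4-AM substrate 2 h at room temperature. Activity is the 460/530 nm emission ratio (405 nm excitation), fitted in gain-of-signal direction versus DMSO.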

Experiment [11] in a line: TOX21_p53_BLA_p5_viability: Viability Assessment in the Tox21 HCT-116 p53 Agonism Beta-lactamase Assay, Phase 5 (AID 2283600). The essentials: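 Seeded cells (4000/well) settle 5 h before compound addition. Plates then incubate 16 h at 37C, receive FRET substrate for 2 h, and finally CellTiter-Glo, with luminescence measured after a 30 min room-temperature incubation.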

Experiment [12] has as its target Cellular tumor antigen p53 (Homo sapiens) (UniProt P04637). Kind of experiment: TOX21_p53_BLA_p4_ratio: Tox21 HCT-116 p53 Agonism Beta-lactamase Assay, Ratio, Phase 4 (AID 2283601). The essentials: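 HCT-116 p53 beta-lactamase reporter cells (4000/well) preincubated 5 h, then compound (217-fold dilution of DMSO stock) for 16 h at 37C. CCF4-AM substrate added 2 h at room temperature; 460/530 nm emission ratio fitted upward versus DMSO.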

The nature of experiment [13]: Tanguay_ZF_120hpf_MORT_legacy: (Legacy) Oregon State University Tanguay Lab 120 Hour Post-fertilization zebrafish Assay for Mortality (AID 2283633). The procedure, abridged:
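Single dechorionated Tropical 5D embryos were held with test chemical (0.64% DMSO final) from 6 to 120 hpf at 28C under foil. Deaths at 24 or 120 hpf were recorded as binary calls, analysed for increase over DMSO controls.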

Experiment [14] is described as follows: Tanguay_ZF_120hpf_AXIS_legacy: (Legacy) Oregon State University Tanguay Lab 120 Hour Post-fertilization zebrafish Assay for Body Axis Malformation (AID 2283635). The procedure, abridged:
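Each dechorionated embryo was exposed alone from 6 hpf, with DMSO at 0.64% (vol/vol) and trimethyltin chloride 5 uM as positive control. Axis malformation was recorded at 120 hpf unless the embryo had died.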

Experiment [15] can be described thus: Tanguay_ZF_120hpf_EYE_legacy: (Legacy) Oregon State University Tanguay Lab 120 Hour Post-fertilization zebrafish Assay for Eye Malformation (AID 2283636).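 Note: binary presence or absence of eye malformation scored by brightfield in 120 hpf larvae.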 The essentials:
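Dechorionated Tropical 5D zebrafish embryos, one per well from 6 hpf, static exposure to 120 hpf at 28C, 0.64% DMSO. Eye malformation scored present/absent by brightfield; dead embryos not scored.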

Experiment [16] is described as follows: Tanguay_ZF_120hpf_JAW_legacy: (Legacy) Oregon State University Tanguay Lab 120 Hour Post-fertilization zebrafish Assay for Jaw Malformation (AID 2283638). The procedure, abridged: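 Wild-type 5D embryos, chorion removed at 4 hpf, dosed singly from 6 hpf; 28C static, sealed, foil-covered, to 120 hpf. Endpoint: jaw defect yes/no (brightfield); mortality excludes scoring.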

A short description of experiment [17]: Tanguay_ZF_120hpf_OTIC_legacy: (Legacy) Oregon State University Tanguay Lab 120 Hour Post-fertilization zebrafish Assay for Otic Vesicle Malformation (AID 2283639). The essentials: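 Tropical 5D wild-type zebrafish embryos were exposed statically in sealed, foil-covered plates at 28C until 120 hpf, with 0.64% (vol/vol) DMSO final. Otic vesicle malformation was scored present/absent by brightfield microscopy, with DMSO as baseline.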

A short description of experiment [18]: Tanguay_ZF_120hpf_PE_legacy: (Legacy) Oregon State University Tanguay Lab 120 Hour Post-fertilization zebrafish Assay for Pericardial Edema (AID 2283640). The essentials: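 Zebrafish larvae are exposed from early development to 120 hpf at 28C, with 0.64% DMSO final. Each surviving larva receives a yes/no pericardial edema call by brightfield imaging, analysed relative to the DMSO baseline.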

A short description of experiment [19]: Tanguay_ZF_120hpf_YSE_legacy: (Legacy) Oregon State University Tanguay Lab 120 Hour Post-fertilization zebrafish Assay for Yolk Sac Edema (AID 2283634). The procedure, abridged:
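Single dechorionated embryos were held in sealed plates at 28C with test chemical (0.64% DMSO final) from 6 hpf until 120 hpf. Edema of the yolk sac was then recorded as a binary endpoint; non-mortality endpoints were skipped for dead embryos.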

A short description of experiment [20]: Tanguay_ZF_120hpf_SNOU_legacy: (Legacy) Oregon State University Tanguay Lab 120 Hour Post-fertilization zebrafish Assay for Snout Malformation (AID 2283637). The procedure, abridged:
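Dechorionated tropical 5D wild-type zebrafish embryos exposed statically from 6 to 120 hpf at 28C, one per well, in 0.64% DMSO. Snout malformation scored as present/absent by brightfield at 120 hpf; dead embryos not scored.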

Sequence of Cellular tumor antigen p53 (Homo sapiens) (P04637 whole entry, looked up): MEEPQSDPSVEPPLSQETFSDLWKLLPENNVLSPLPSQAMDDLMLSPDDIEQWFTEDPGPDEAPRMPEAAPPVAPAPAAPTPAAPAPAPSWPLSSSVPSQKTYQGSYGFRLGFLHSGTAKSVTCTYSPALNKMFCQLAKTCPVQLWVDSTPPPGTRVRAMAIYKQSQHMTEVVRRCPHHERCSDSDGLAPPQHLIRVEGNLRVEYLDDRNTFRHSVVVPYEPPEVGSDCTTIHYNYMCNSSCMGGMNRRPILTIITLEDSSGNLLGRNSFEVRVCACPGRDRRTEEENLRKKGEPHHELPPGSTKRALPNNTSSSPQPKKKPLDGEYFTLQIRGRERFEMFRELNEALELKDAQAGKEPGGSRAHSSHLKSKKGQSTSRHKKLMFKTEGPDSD

For orientation: AC50 means the concentration at which the activity in the assay is half-maximal. For the molecule `O=c1[nH]cc(F)c(=O)[nH]1`, the molecule was called inactive in experiment [1], in experiment [2], in experiment [3], in experiment [4], in experiment [5] and in [7]. In addition, the molecule was classed as inactive in experiment [9], in experiment [11], in experiment [13], in experiment [14], in [15] and in [16]. For the same molecule, the outcome in experiment [17] and in experiment [18] was inactive. Further, the half-maximal activity concentration (AC50) in experiment [5] was 1.34 µM (active) and 1.39 µM (active); in experiment [6], 2.4 µM (active) and 1.97 µM (active) and 4.59 µM (active); in [7], 882 nM (active) and 2.38 µM (active); in experiment [8], 2.99 µM (active) and 2.3 µM (active) and 5.29 µM (active); in experiment [9], 15.7 µM (active) and 9.55 µM (active); in [10] it was 3.72 µM (active) and 3.09 µM (active) and 4.2 µM (active). In addition, the AC50 in experiment [11] is 1.68 µM (active); in [12] it was 3.73 µM (active) and 4.64 µM (active) and 5.42 µM (active).
In the case of `COc1ccc2c(c1)c(CC(=O)O)c(C)n2C(=O)c1ccc(Cl)cc1`, the call in experiment [1], in experiment [2], in experiment [3], in experiment [4], in experiment [5] and in experiment [6] was inactive. The molecule was classed as inactive in experiment [7], in experiment [8], in experiment [9], in experiment [10], in experiment [11] and in experiment [12]. The call in [13], in [14], in experiment [15], in experiment [17] and in [18] was inactive.
As for `CC(=O)OCCOCCOCCOC(C)=O`, the molecule was classed as inactive in [1], in [2], in experiment [3], in [4], in [5] and in [6]. Besides, the molecule was called inactive in [7], in experiment [8], in experiment [9], in experiment [10], in [12] and in experiment [13]. For the same molecule, the result in experiment [19], in experiment [14], in experiment [15], in experiment [20], in experiment [16] and in experiment [17] was inactive. Besides, in experiment [18], the result was inactive.
As to `CCCCCCCC=O`, the molecule was classed as inactive in [1], in experiment [2], in experiment [3], in [4], in experiment [5] and in [6]. For the same molecule, the molecule was classed as inactive in experiment [7], in experiment [8], in experiment [9], in experiment [11], in [12] and in experiment [13]. The outcome in experiment [19], in experiment [14], in experiment [15], in experiment [16], in [17] and in experiment [18] was inactive.
With `Cc1ccccc1Cl`, the outcome in [1], in [2], in experiment [3], in [4], in experiment [5] and in [6] was inactive. The molecule was classed as inactive in experiment [7], in experiment [8], in experiment [10], in experiment [11], in [12] and in experiment [13]. Further, the call in experiment [19], in [14], in experiment [15], in experiment [16], in experiment [17] and in [18] was inactive.
In the case of `CCCCCC(=O)O`, the molecule was classed as inactive in [1], in [2], in [3], in experiment [4], in experiment [5] and in [6]. The call in [7], in experiment [8], in experiment [9], in experiment [10], in experiment [12] and in experiment [13] was inactive. The molecule was called inactive in [19], in [14], in [15], in experiment [20], in experiment [16] and in experiment [17]. Also, in experiment [18], the outcome was inactive.
As for `Cc1ccc(C(C)C)c(O)c1`, the result in [1], in experiment [2], in experiment [3], in experiment [4], in experiment [6] and in experiment [7] was inactive. The result in experiment [8], in experiment [9], in [10], in [11], in experiment [12] and in experiment [13] was inactive. Moreover, the result in experiment [19], in experiment [14], in experiment [15], in experiment [17] and in experiment [18] was inactive. For the same molecule, the AC50 in [5] was 66 µM (active); in [9] it was 60.5 µM (active); in experiment [10] it was 73.2 µM (active); in experiment [12], 86.6 µM (active).
